hERG WT inh – inhibitors of human wildtype KCNH2 potassium channel | Q12809 | activity change, % at 1.84 µM | 0.37% of 340,000 active | U2OS, BacMam KCNH2, thallium flux FluxOr; hits give low values;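 active means maximum activity change below -70%; inconclusive means maximum activity change between -70% and -50%; inactive means maximum activity change above -50%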
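U2OS cells transduced with wild-type KCNH2 virus are loaded with FluxOr dye for 45 min, and thallium flux is measured in kinetic reads before and after stimulation buffer. Rate constants are normalized to DMSO controls.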
KCNH2 3.1 block – KCNH2 3.1 (human) potassium channel inhibition; U2OS KCNH2 3.1, thallium flux FluxOr; hits give low values; activity change, % (tested at about 1.8 µM); 0.95% of 340,000 active; AID 720553;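 active means maximum activity change below -70%; inconclusive means maximum activity change from -70% to -50%; inactive means maximum activity change above -50%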;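 further: thallium influx rate constant from kinetic fluorescence after stimulation buffer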
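Measured as rate of thallium-driven FluxOr signal in transduced U2OS cells carrying the 3.1 channel, read kinetically for 2 min upon stimulation; values are rate constants scaled to DMSO control wells.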
KB-V1 cytotox – kills drug-selected multidrug resistant KB-V1 cells. KB-V1 MDR cells viability, CellTiter-Glo, 72 h. Potency, µM (highest dose often 46.1 µM), hits mostly cytotoxic. 3.4% of 400,000 active; further: nearly all actives have a fitted effect of over 60% in size
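Cytotoxicity toward P-gp-expressing KB-V1 cells was determined as loss of CellTiter-Glo luminescence after 72 h at 37 degrees C. Compounds were tested in quantitative HTS format across a concentration range, with curves fitted to normalized data.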
SW480 rereplic – inducers of DNA re-replication in SW480 colon cancer cells; AID 624297; SW480 DNA re-replication, Hoechst DNA content imaging, 48 h; 1.8% of 340,000 active; Potency, µM (highest dose often 46.1 µM), actives largely listed as activators; further: nearly all actives have a fitted effect of over 55% in size
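Compounds, transferred as 23 nL by pin tool, were incubated with cells for 48 hr; DNA content per nucleus was then quantified by Hoechst staining and fluorescence plate imaging.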
KB-3-1 tox – kills parental KB-3-1 adenocarcinoma cells. KB-3-1 viability, CellTiter-Glo ATP luminescence, 72 h. Potency, µM (doses to about 46.1 µM), actives largely listed as cytotoxic. 1.4% of 400,000 active; further: nearly all actives have a fitted effect of over 60% in size
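Viability of parental KB-3-1 cells, measured by CellTiter-Glo luminescence, followed a 72 h incubation at 37 °C with pinned compounds in phenol-red-free DMEM containing 10% FBS.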
MCF10A rereplic – induces DNA re-replication in MCF 10a normal breast cells. Potency, µM (series often up to 46.1 µM), most hits filed as activators. MCF 10A DNA re-replication, Hoechst nuclear intensity, 48 h. AID 624296. 2.9% of 350,000 active; further: nearly all actives have a fitted effect of over 50% in size
Of the large screens only hits and unclear results are named; the others gave an inactive call; ! = not confirmed by another sample. Compounds with a hit are over-represented: about 7.6% of the library has one in this group of screens. Unless noted, the call rests on the fitted dose curve; in most records, active means well fitted curve in the direction sought with a large enough effect; inconclusive means small, poorly fitted or top-dose-only effect, or another doubt; inactive means no such curve, though single readings can be large; an effect the other way counts as inactive or inconclusive.

COc1ccc(NC(=O)CSc2ccc3c4c(cccc24)C(=O)c2ccccc2-3)cc1	KB-V1 cytotox inconclusive, SW480 rereplic 12µM, KB-3-1 tox inconclusive, MCF10A rereplic 2.6µM
N#CC1=C(N)Oc2cc3ccccc3cc2C1c1cccs1 (stereo unspecified)	SW480 rereplic inconclusive, KB-3-1 tox 10µM, MCF10A rereplic inconclusive
O=c1cnnc(N/N=C/c2ccc3c(c2)OCO3)[nH]1	KB-V1 cytotox 7.3µM, KB-3-1 tox inconclusive
CCCc1nc2sc3c(SCC(=O)NCc4ccco4)ncnc3c2c2c1CCC2	KB-V1 cytotox 11.6µM, SW480 rereplic 14.6µM, KB-3-1 tox inconclusive, MCF10A rereplic 9.2µM
COc1ccc(Nc2oc(-c3ccc(OC)cc3)nc2C#N)cc1	none
O=S(=O)(Nc1nc2ccccc2nc1N1CCN(c2ccccc2F)CC1)c1ccc(Cl)cc1	KB-V1 cytotox inconclusive, KB-3-1 tox 11µM, MCF10A rereplic 10µM
CC1CCN(Cc2c(C(=O)N/N=C/c3ccccc3O)nnn2-c2nonc2N)CC1	KB-V1 cytotox inconclusive, KB-3-1 tox 5.2µM
O=C(Cc1cccs1)N/N=C\c1ccc([N+](=O)[O-])s1	MCF10A rereplic inconclusive
COc1cc(NC(=O)c2cccs2)ccc1NC(=O)Cc1ccccc1	MCF10A rereplic inconclusive (no result: KB-V1 cytotox, KB-3-1 tox)
CC1(C)CC(=O)C2=C(C1)N(Cc1ccco1)C(=O)C2(NC(=O)C1CCCCC1)C(F)(F)F (stereo unspecified)	KB-V1 cytotox inconclusive
CCNC(=S)Nc1ccc(C)c(S(=O)(=O)Nc2ccccc2OC)c1	none
Cc1ccccc1NC(=O)Cn1nnc2sc3c(c2c1=O)CC(C)(C)OC3	none
Cc1ccc(NC(=O)c2cc(N3C(=O)C=CC3=O)ccc2N2CCOCC2)cc1Cl	SW480 rereplic inconclusive, MCF10A rereplic 16µM
O=c1c2ccccc2oc2cc(OCc3ccc(F)cc3)cc(O)c12	KB-V1 cytotox inconclusive, MCF10A rereplic inconclusive
Cc1ccc(C(=O)COC(=O)c2nc3nccc(C)n3n2)c(C)c1	KB-V1 cytotox inconclusive
CCCCN(CCCC)c1ccc(/C=C2\C=Cc3ccccc32)cc1	none (no result: hERG WT inh, KCNH2 3.1 block, SW480 rereplic, MCF10A rereplic)
CCn1c(SCC(=O)N2CCc3ccccc3C2)nc2c1c(=O)n(C)c(=O)n2C	none
Cc1cc(SCNC(=O)c2ccccc2)nc(C(C)C)n1	none
Cn1nc(C(F)(F)F)c(C(=O)Nc2ccc(F)cc2F)c1Sc1cccc(Cl)c1	KB-V1 cytotox 16µM, SW480 rereplic inconclusive, MCF10A rereplic inconclusive
O=C1C=C(Nc2ccccc2)c2ccccc2C1=O	KB-V1 cytotox inconclusive, SW480 rereplic 2.6µM, KB-3-1 tox 5.8µM, MCF10A rereplic 5.8µM
Cc1noc(C)c1S(=O)(=O)Nc1ccc(C(=O)Nc2ccc(C(C)C)cc2)cc1	none (no result: hERG WT inh, KCNH2 3.1 block, SW480 rereplic, MCF10A rereplic)
Cc1onc(-c2c(F)cccc2Cl)c1C(=O)NCCc1ccncc1	none
Cc1cc(OCC(=O)Nc2ccc(CN3CCCCC3)cc2)ccc1Cl	KCNH2 3.1 block -85.6, MCF10A rereplic inconclusive
O=C(Nc1ccc(N2CCN(C(=O)c3ccccc3)CC2)c(Cl)c1)c1ccco1	KB-V1 cytotox inconclusive, KB-3-1 tox inconclusive, MCF10A rereplic inconclusive
CCCN(CC(=O)Nc1ccccc1C)C(=O)c1nn(CC)c(=O)c2ccccc12	KB-V1 cytotox 8.2µM
CCc1ccc(NC(=O)CSC2=Nc3ccccc3C3=NC(CCC(=O)NCc4ccco4)C(=O)N23)cc1 (stereo unspecified)	none (no result: hERG WT inh, KCNH2 3.1 block, SW480 rereplic, MCF10A rereplic)
CCOC(=O)c1c(NC(=O)CSc2nncs2)sc(C)c1-c1ccccc1	KB-V1 cytotox 7.3µM, KB-3-1 tox inconclusive, MCF10A rereplic 7.3µM
Cc1cc(NC(=O)c2ccc3nc(-c4ccccc4)c(-c4ccccc4)nc3c2)no1	KB-V1 cytotox inconclusive, SW480 rereplic inconclusive, MCF10A rereplic 9.2µM
COCCn1c(C)cc(C(=O)COC(=O)c2n[nH]c3ccccc23)c1C	KB-V1 cytotox 9.2µM, MCF10A rereplic inconclusive
O=c1[nH]c2ccc(NCc3ccc(-c4cccc(Cl)c4)o3)cc2[nH]1	none (no result: hERG WT inh, KCNH2 3.1 block, SW480 rereplic, MCF10A rereplic)

High-throughput results (PubChem BioAssay)
